Results on eight molecules are retold here after PubChem BioAssay (Tox21).

Experiment [1] is described as follows: qHTS assay to test for compound auto fluorescence at 535 nm (green) in HEK293 cells (AID 720680).
A short description of experiment [2]: qHTS assay to test for compound auto fluorescence at 460 nm (blue) in HEK293 cell free culture (AID 720681). A digest of the protocol:
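Blue fluorescence (Ex 405/Em 460 nm, triamterene-equivalent) was read immediately after pin transfer of compound or DMSO into medium (DMEM, 10% FBS) without cells.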
For orientation: Quantitative high-throughput screening tests each substance at several concentrations.

Experiment [3] is described as follows: qHTS assay to test for compound auto fluorescence at 535 nm (green) in HEK293 cell free culture (AID 720682). A digest of the protocol: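 No cells present: wells hold DMEM supplemented with 10% FBS, into which compound or vehicle is pinned. Green emission is then recorded (485 nm excitation, 535 nm emission) and scaled to fluorescein.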
Experiment [4] can be described thus: qHTS assay to test for compound auto fluorescence at 590 nm (red) in HEK293 cell free culture (AID 720683). The procedure, abridged:
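Red-channel autofluorescence of compounds in culture medium (DMEM, 10% FBS), no cells, measured at 540/590 nm. Rose Bengal sodium is the reference fluorophore for equivalence.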

Experiment [5] is described as follows: qHTS assay to test for compound auto fluorescence at 590 nm (red) in HepG2 cell free culture (AID 720684). The procedure, abridged:
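Plate contents were MEM with 10% FBS plus test compound or DMSO, no cells. Fluorescence was recorded with 540 nm excitation and 590 nm emission.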

The nature of experiment [6]: qHTS assay to test for compound auto fluorescence at 460 nm (blue) in HepG2 cell free culture (AID 720685). The procedure, abridged: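 Compound (23 nL) or DMSO pinned into cell-free MEM with 10% FBS; blue fluorescence read at 405/460 nm excitation/emission, expressed as auto-fluorescence equivalency to triamterene.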
Experiment [7] in a line: qHTS assay to test for compound auto fluorescence at 535 nm (green) in HepG2 cell free culture (AID 720686).
A short description of experiment [8]: qHTS assay to test for compound auto fluorescence at 460 nm (blue) in HepG2 cells (AID 720687). A digest of the protocol:
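Blue-channel autofluorescence (Ex/Em 405/460 nm, triamterene-equivalent) was measured after 1 hr compound exposure at 37 C, 5% CO2. Cells were HepG2, plated overnight at 37 C in MEM plus 10% FBS.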

In experiment [9] the target is Glucocorticoid receptor (Homo sapiens) (UniProt P04150). Briefly: qHTS assay to identify small molecule agonists of the glucocorticoid receptor (GR) signaling pathway (AID 720691; active means well fitted activation curve with a large enough effect in the signal ratio in the repeat runs, not every such curve was filed as active; the % refers to the signal ratio; further: potency means the concentration at half of the fitted maximal effect). The procedure, abridged:
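Reporter read-out: fluorescence intensity following 2 h room-temperature LiveBLAzer B/G FRET substrate loading. Prior step: GR-bla HeLa cells held 4 h, then treated 18 h at 37 C.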

The target is the same in experiment [10]. As to the kind of experiment: qHTS assay to identify small molecule antagonists of the glucocorticoid receptor (GR) signaling pathway (AID 720692; active means well fitted inhibition curve with a large enough effect in the signal ratio in the repeat runs, not every such curve was filed as active; the % refers to the signal ratio). A digest of the protocol: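 Dexamethasone (5 nM final) stimulated a stably integrated GRE-beta-lactamase reporter in HeLa cells during 18 h co-incubation with compounds; signal was quantified as fluorescence intensity of B/G FRET substrate after 2 h.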

The nature of experiment [11]: qHTS assay to identify small molecule antagonists of the glucocorticoid receptor (GR) signaling pathway - cell viability counter screen (AID 720693). Further: nearly all actives have a fitted effect of over 55% in size.
Experiment [12] can be described thus: qHTS assay for identifying genotoxic compounds that show differential cytotoxicity against isogenic chicken DT40 cell lines with known DNA damage response pathways - wild type cell line (AID 743012). Further: nearly all actives have a fitted effect of over 60% in size. The procedure, abridged:
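Using parental DT40 (300 cells/well), compounds delivered in DMSO incubate 40 h at 37 C/5% CO2. CellTiter-Glo reagent then stands 30 min at room temperature, and luminescence gives cell viability.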

The nature of experiment [13]: qHTS assay for identifying genotoxic compounds that show differential cytotoxicity against isogenic chicken DT40 cell lines with known DNA damage response pathways - Rev3 mutant cell line (AID 743014). Further: nearly all actives have a fitted effect of over 55% in size.
Experiment [14] in a line: qHTS assay for identifying genotoxic compounds that show differential cytotoxicity against isogenic chicken DT40 cell lines with known DNA damage response pathways - Rad54/Ku70 mutant cell line (AID 743015). Further: nearly all actives have a fitted effect of over 60% in size.
A short description of experiment [15]: qHTS assay to identify small molecule antagonists of the androgen receptor (AR) signaling pathway - cell viability counter screen (AID 743033; further: nearly all actives have a fitted effect of over 45% in size).
Experiment [16] in a line: qHTS assay to identify small molecule antagonists of the androgen receptor (AR) signaling pathway using the MDA cell line - cell viability counter screen (AID 743041; further: nearly all actives have a fitted effect of over 45% in size). The procedure, abridged: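 R1881-driven MDA-kb2 AR-luc cells, 3,000/well, were dosed with library compounds for 16 h; cell health came from CellTiter-Fluor fluorescence in the reporter wells.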
The nature of experiment [17]: qHTS assay to identify small molecule antagonists of the thyroid receptor (TR) signaling pathway - cell viability counter screen (AID 743064). Further: nearly all actives have a fitted effect of over 50% in size. A digest of the protocol: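 Rat GH3 pituitary tumor cells stably expressing two TR response elements driving luciferase were plated, rested 4 h, then dosed with library compounds and T3 (1 nM final). After 23.5 h at 37 °C, CellTiter-Fluor was added for 30 min and fluorescence recorded.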

Experiment [18] deals with Androgen receptor (Homo sapiens) (UniProt P10275). Briefly: qHTS assay to identify small molecule antagonists of the androgen receptor (AR) signaling pathway (AID 743035; active means well fitted inhibition curve with a large enough effect in the signal ratio in the repeat runs, not every such curve was filed as active; the % refers to the signal ratio). The procedure, abridged: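 Using qHTS, AR-UAS-bla GripTite HEK293 cells received compound, then R1881, and were cultured 16 h at 37C/5% CO2 before a 2 h room-temperature LiveBLAzer B/G FRET substrate step and fluorescence measurement.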
Androgen receptor (Homo sapiens), sequence (P10275 whole entry, looked up): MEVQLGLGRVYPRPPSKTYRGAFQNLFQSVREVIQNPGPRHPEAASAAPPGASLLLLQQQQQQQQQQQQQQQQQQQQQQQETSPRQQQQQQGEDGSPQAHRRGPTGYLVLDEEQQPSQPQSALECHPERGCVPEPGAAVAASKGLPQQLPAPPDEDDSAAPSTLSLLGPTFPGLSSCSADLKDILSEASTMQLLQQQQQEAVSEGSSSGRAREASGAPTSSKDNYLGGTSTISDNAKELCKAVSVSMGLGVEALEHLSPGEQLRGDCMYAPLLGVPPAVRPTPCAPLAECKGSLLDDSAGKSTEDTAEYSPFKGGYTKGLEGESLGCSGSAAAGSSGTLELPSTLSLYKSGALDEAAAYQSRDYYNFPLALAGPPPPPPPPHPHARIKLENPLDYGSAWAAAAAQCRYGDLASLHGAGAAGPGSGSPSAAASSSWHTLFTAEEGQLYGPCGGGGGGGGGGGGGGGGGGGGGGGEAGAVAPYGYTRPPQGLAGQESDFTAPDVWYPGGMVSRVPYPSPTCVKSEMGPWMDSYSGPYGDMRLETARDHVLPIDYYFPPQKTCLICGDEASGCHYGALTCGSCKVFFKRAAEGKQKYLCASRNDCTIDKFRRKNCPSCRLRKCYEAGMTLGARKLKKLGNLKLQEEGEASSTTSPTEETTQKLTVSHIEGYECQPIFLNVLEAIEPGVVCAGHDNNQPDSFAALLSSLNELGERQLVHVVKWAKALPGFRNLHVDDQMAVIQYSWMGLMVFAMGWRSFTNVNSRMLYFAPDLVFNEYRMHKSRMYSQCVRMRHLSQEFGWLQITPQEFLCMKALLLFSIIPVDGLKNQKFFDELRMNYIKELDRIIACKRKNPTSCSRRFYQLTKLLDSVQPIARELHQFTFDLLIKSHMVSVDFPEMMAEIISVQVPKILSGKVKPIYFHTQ

Experiment [19] has the same target. As to the kind of experiment: qHTS assay to identify small molecule agonists of the androgen receptor (AR) signaling pathway using the MDA cell line (AID 743040; further: nearly all actives have a fitted effect of over 20% in size). A digest of the protocol: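 After a 5 h incubation at 37C and 0% CO2, MDA-kb2 reporter cells were dosed with compounds in DMSO and kept 16 h under the same conditions. Luciferase activity was then read as luminescence with ONE-Glo.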

Experiment [20] shares this target. Briefly: qHTS assay to identify small molecule antagonists of the androgen receptor (AR) signaling pathway using the MDA cell line (AID 743042; further: nearly all actives have a fitted effect of over 55% in size). The procedure, abridged: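 Antagonist mode: compounds plus R1881 agonist added to MDA-kb2 AR-luc cells, incubated 16 h at 37C. Luciferase reporter luminescence quantified, with multiplexed CellTiter-Fluor readout for cell viability.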

Unmarked numbers belong to inactive results. Inconclusive results are not listed. Calls of active or inactive are those of the source. Unless noted, the call rests on the fitted dose curve; in most records, active means well fitted curve in the direction sought with a large enough effect in the repeat runs; inconclusive means weak or mixed curves; inactive means no such curve, though single readings can be large; an effect the other way counts as inactive or inconclusive.
On the % scale 0 is the no-effect control and ±100 the full control effect.

Glucocorticoid receptor (Homo sapiens), sequence (P04150 whole entry, looked up): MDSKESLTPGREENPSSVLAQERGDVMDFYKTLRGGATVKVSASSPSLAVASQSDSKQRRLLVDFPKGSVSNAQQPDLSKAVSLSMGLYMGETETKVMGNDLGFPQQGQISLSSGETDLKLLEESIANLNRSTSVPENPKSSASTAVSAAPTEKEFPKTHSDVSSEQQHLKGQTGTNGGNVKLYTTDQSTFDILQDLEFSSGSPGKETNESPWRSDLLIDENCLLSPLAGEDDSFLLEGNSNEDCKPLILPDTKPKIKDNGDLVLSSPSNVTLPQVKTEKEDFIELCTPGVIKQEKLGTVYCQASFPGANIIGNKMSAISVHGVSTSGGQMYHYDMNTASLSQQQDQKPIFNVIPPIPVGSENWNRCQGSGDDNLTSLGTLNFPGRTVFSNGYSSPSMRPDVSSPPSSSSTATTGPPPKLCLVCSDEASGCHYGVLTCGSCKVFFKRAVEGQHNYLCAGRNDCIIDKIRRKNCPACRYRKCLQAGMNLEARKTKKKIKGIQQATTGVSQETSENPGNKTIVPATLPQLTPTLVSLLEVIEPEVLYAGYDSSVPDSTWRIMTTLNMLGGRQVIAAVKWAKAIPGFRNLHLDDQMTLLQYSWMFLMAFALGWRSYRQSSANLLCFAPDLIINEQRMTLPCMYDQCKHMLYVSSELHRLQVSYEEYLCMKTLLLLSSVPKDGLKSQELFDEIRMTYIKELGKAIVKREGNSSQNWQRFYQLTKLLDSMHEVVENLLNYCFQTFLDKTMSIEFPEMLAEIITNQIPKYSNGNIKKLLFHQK

As for `CCCCOCCCC`, the molecule was classed as inactive in experiment [1], in [2], in [3], in experiment [4], in [5] and in experiment [6]. For the same molecule, the molecule was called inactive in experiment [7], in [8], in experiment [10], in experiment [11], in experiment [15] and in [16]. Further, the Potency result in [9], in experiment [12], in [13], in [14] and in experiment [17] was “inactive” throughout.

For `COC(=O)c1ccc(C(=O)O)cc1`, the call in experiment [1], in experiment [2], in experiment [3], in experiment [4], in experiment [5] and in experiment [6] was inactive. Further, the call in experiment [7], in experiment [8], in experiment [10], in [11], in experiment [15] and in experiment [16] was inactive. The Potency result in experiment [9], in experiment [12], in experiment [13], in [14] and in experiment [17] was “inactive” throughout.

Take `CN1CCN(C(=O)C2CCCCC2)CC1`: the outcome in experiment [1], in experiment [2], in [3], in experiment [4], in [5] and in [6] was inactive. Moreover, the outcome in [7], in [8], in [11], in experiment [15] and in [16] was inactive. Further, the Potency entry in experiment [9], in [12], in experiment [13] and in [14] was “inactive” each time.

As for `C/C=C(\C)C(=O)OC/C=C(\C)CCC=C(C)C`, the molecule was classed as inactive in [1], in [2], in [3], in [4], in experiment [5] and in experiment [6]. Besides, the molecule was classed as inactive in experiment [7], in [8], in [10], in experiment [15] and in [16]. In addition, the Potency result in experiment [9], in [12], in experiment [13] and in experiment [14] was “inactive” in each case.

For the molecule `CC(C)CC(O)Cc1ccccc1` (configuration not stated), the call in experiment [1], in [2], in experiment [3], in experiment [4], in [5] and in [6] was inactive. Besides, the molecule was classed as inactive in experiment [7], in [8], in [11], in experiment [15], in experiment [18] and in [19]. Further, the molecule was classed as inactive in experiment [16] and in [20]. The Potency entry in experiment [9], in [12], in [13], in [14] and in [17] was “inactive” in each case.

With `c1cc2ccc3ccc4ccc5cccc6c(c1)c2c3c4c56`, the fluorescence, % of fluorescein in experiment [1] is -0.0268% [at 3.72 µM]. The fluorescence, % of fluorescent control in experiment [2] is 1.22% [at 3.72 µM]; in [4], -0.0354% [at 3.72 µM]; in experiment [6], 1.51% [at 3.72 µM]; in experiment [8] it was 2.24% [at 3.72 µM]. In addition, the activity change in experiment [3] was 0.0204% [at 3.72 µM]. The fluorescence, % of Rose Bengal in experiment [5] was 0.202% [at 3.72 µM]. Also, in [7], the fluorescence, % of fluorescein control is -0.0141% [at 3.72 µM]. For the same molecule, the Potency in experiment [9] was 1.95 µM (active). In experiment [10], the activity change, negative = inhibition was 4.22% [at 3.15 µM]. Further, the figures for the viability change, negative = cytotoxic in [11] and in experiment [16] were -5.31% [at 3.15 µM] and 14.1% [at 3.79 µM], respectively. Besides, the activity change, negative = cytotoxicity in experiment [12] is -1.12% [at 3.82 µM]; in experiment [14] it was 5.01% [at 3.83 µM]; in experiment [15], 1.8% [at 3.15 µM]. Besides, the activity, negative = cytotoxicity in [13] is 5.02% [at 3.82 µM]. In addition, in experiment [17], the activity change, negative = cytotoxic was 20.6% [at 3.79 µM].

In the case of `CCCCCCCCCCCCCCBr`, the molecule was called inactive in experiment [1], in experiment [2], in [3], in experiment [4], in experiment [5] and in experiment [6]. The result in experiment [7], in experiment [8], in experiment [10], in experiment [11] and in experiment [15] was inactive. In addition, the Potency entry in experiment [9], in [13], in [14] and in [17] was “inactive” each time.

`OCCC(F)(F)C(F)(F)C(F)(F)C(F)(F)C(F)(F)C(F)(F)F`: the call in experiment [1], in [2], in experiment [3], in experiment [4], in experiment [5] and in experiment [6] was inactive. Moreover, the molecule was called inactive in [7], in experiment [8], in [10], in experiment [11], in experiment [15] and in [16]. Further, the Potency entry in [9], in [12], in experiment [13], in experiment [14] and in experiment [17] was “inactive” throughout.
